IL1B NFkB pot = enhances IL-1B driven NFkB nuclear translocation. AID 819. hit rate 0.3% among 94,000. activation, % at 2 µM. HUVEC IL-1B NFkB p65 nuclear translocation imaging;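 active = activation above 40%, about the mean plus 3 SD, also judged a hit on visual image review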;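 also: percent activation is computed from the nuclear over cytoplasmic p65 intensity ratio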
IL1B cytotox = toxic to HUVEC cells under IL-1B stimulation; hit rate 0.41% among 94,000; AID 845; HUVEC cell count loss, Hoechst imaging, IL-1B stimulated; cell count reduction, % at 2 µM;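 active = cell count reduction more than 3 SD above the screen-wide mean, cut at about 70% in these data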;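 also: normalized per plate to untreated control cells as the no-loss baseline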
IL1B NFkB inh = blocks IL-1B driven NFkB nuclear translocation in HUVEC cells. inhibition, % at 2 µM. AID 796. hit rate 0.43% among 94,000. HUVEC IL-1B NFkB p65 nuclear translocation imaging;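 active = inhibition above about 30% together with a positive call from visual inspection of the well image, limit read from the data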;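 also: nuclear over cytoplasmic p65 intensity ratio measured by imaging; 0% = IL-1B stimulated DMSO wells and 100% = unstimulated DMSO wells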
Smad3 inh = blocks human Smad3 binding to FoxH1 peptide. P84022. TR-FRET Smad3/Dy647-FoxH1 peptide binding, europium anti-His. inhibition, % at 25 µM. hit rate 0.29% among 88,000. AID 630;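 active = compounds that reduce the energy-transfer binding signal between the protein and its labelled peptide by more than half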;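 also: 0% = Smad3 plus labelled peptide maximal FRET and 100% = peptide-only background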
Target sequence (P84022 whole entry, looked up): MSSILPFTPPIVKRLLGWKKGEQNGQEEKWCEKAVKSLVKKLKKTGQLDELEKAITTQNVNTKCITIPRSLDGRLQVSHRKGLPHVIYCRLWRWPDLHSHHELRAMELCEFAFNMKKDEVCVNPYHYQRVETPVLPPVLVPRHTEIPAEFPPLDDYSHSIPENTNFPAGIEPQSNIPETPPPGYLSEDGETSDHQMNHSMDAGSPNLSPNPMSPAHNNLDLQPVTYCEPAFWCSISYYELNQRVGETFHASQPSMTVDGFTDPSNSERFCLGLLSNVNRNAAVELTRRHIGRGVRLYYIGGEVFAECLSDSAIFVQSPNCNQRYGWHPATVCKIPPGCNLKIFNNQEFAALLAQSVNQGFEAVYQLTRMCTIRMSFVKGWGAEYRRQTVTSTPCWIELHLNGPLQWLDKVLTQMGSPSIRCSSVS
Active calls of the source: *; / = not tested or not shown; [ ] = another dose, or the depositor's remark. Compounds with a hit are over-represented: about 1.2% of the library has one in this group of screens.

SMILES	IL1B NFkB pot	IL1B cytotox	IL1B NFkB inh	Smad3 inh
CCC(C)NC(=O)CSc1nnc(-c2ccc(C(C)(C)C)cc2)n1C (stereo not drawn)	/	/	/	-6
Clc1ccc(CSC2=NCCN2)cc1Cl	/	/	/	7
O=S(=O)(NCc1cccnc1)c1ccc(Cl)s1	-59	90*	59*	16
C[C@@]12CC[C@H]3c4ccc(OP(=O)(O)O)cc4CC[C@@H]3[C@H]1CCC2=O	/	/	/	-8
COc1cccc2c1C(=O)c1c(O)c3c(c(O)c1C2=O)C[C@](O)(C(=O)CO)C[C@@H]3O[C@@H]1C[C@H](N)[C@@H](O)[C@H](C)O1	/	/	/	9
Cc1ccccc1Cn1nc(C)c(NC(=O)c2cc3n(n2)C(C(F)F)CC(C(F)F)N3)c1C (stereo not drawn)	-96	78*	96*	-8
Cc1cc(C)c2nc3c(c([C@H](O)[C@@H]4CCCCN4)c2c1)CC/C3=C\c1ccc(Cl)cc1	/	/	/	12
C[C@@H]1CCCN(C[C@@H](O)CN2CCCc3ccccc32)C1	/	/	/	-7
C(/C=C/c1ccccc1)=Nc1ccc2c(c1)Cc1ccccc1-2	/	/	/	-3
C[N+](C)(C)c1nc(N)nc2c1ncn2[C@H]1O[C@@H](CO)[C@H](O)[C@H]1O	/	/	/	-2
Cc1noc(C)c1COc1ccc(C(=O)OCC(=O)Nc2ccc3ccccc3c2)cc1	4	92*	-4	21
OCCCNCc1ccncc1	/	/	/	1
O=S(=O)(O)c1ccc(NN(c2c(O)ccc3ccccc23)S(=O)(=O)O)cc1	/	/	/	99*
COc1ccc(CCNC(=O)C2CC(=O)N(c3ccccc3)C2)cc1OC (stereo not drawn)	-4	88*	4	-5
Nc1nc(-c2cccnc2)cc(-c2cc(-c3cccnc3)nc(N)n2)n1	/	/	/	1
O=C(COC(=O)CCC(=O)c1cccs1)Nc1cccc(S(=O)(=O)N2CCOCC2)c1	-5	1	6	-7
Cc1cc(=O)c2ccc3ccccc3c2[nH]1	9	-37	-9	-8
O=C(O)CC1Sc2ccccc2NC1=O (stereo not drawn)	/	/	/	6
COc1ccccc1-n1c(C)nnc1SCC(=O)Nc1cccc(C(C)=O)c1	-97	80*	96*	-2
O=C(Nc1cccc(C(=O)N2CCCCCC2)c1)c1ccco1	-14	72*	14	17
O=C(OCc1ccc(F)cc1)c1ccc2c(c1)-c1ccccc1C2=O	3	7	-3	/
CCn1c(SCC(=O)NCc2cccs2)nnc1-c1ccncc1	25	2	-25	-2
O=C(N/N=C/c1cccc(O)c1)c1ccncc1	/	/	/	-1
CC(=O)c1sc(NC(=O)C(C)C)nc1C	-98	-19	98*	-7
FC(F)(F)c1cc(NC(=S)N2c3ccccc3-n3cccc3[C@H]2c2cccnc2)cc(C(F)(F)F)c1	/	/	/	15
SMILES	IL1B NFkB pot	IL1B cytotox	IL1B NFkB inh	Smad3 inh
CCCn1c(=O)c(C(=O)NCc2ccccn2)c(O)c2ccccc21	0	85*	0	5
O=C(CN1CCCCCC1)N1c2ccccc2C=Cc2ccccc21	-31	3	31*	4
CC(C)(C)c1ccc(O)c(CN(Cc2cc(C(C)(C)C)ccc2O)c2ccccc2)c1	/	/	/	43
Cc1cccc(N(C(=O)c2sc(C)nc2C)C(C(=O)NCc2ccco2)c2ccccc2)c1 (stereo not drawn)	47*	2	-47	/
CC(C)(C)CC(C)(C)c1cc(O)c(O)c(CN2CCCCC2)c1	/	/	/	93*
CCn1c(CNc2nc3ccccc3n2C(C)C)nc2ccccc21	-62	-9	62*	-10
C=CCNc1nc(N)c(C(=O)Nc2cc(C)on2)s1	-10	77*	10	6
O=C(NC(=S)Nc1cc(C(F)(F)F)ccc1Cl)c1ccccc1	-79	1	79*	/
Cc1ccc(CNC(=O)c2ccc(CNc3c(N4CCCC4)c(=O)c3=O)cc2)cc1	41*	0	-41	6
Cc1cc2sc(C(=O)O)c(C)c2s1	-1	3	1	54*[fluorescence artefact?]
O=S(=O)(c1ccc(Oc2ccc(Br)cc2F)nc1)N1CCCCC1	-40	-44	40*	3
CC(=NCC(=O)O)c1ccccc1	/	/	/	3
COC(=O)C1=C(C)n2nnnc2NC1c1ccc(Cl)cc1 (stereo not drawn)	42*	-4	-42	3
COc1ccc(OC(C)C(=O)NCc2cccnc2)cc1 (stereo not drawn)	-13	93*	13	6
C=CCSc1nnc2c(n1)OC=Nc1ccccc1-2	-30	91*	30*	12
C[C@H](Oc1ccc(Oc2cnc3ccc(Cl)cc3n2)cc1)C(=O)O	/	/	/	4
O=C(CSCc1ccc(Br)cc1)N1CCOCC1	42*	-16	-42	9
C[C@@](N)(/C=C/c1ccccc1)C(=O)O	/	/	/	-12
COc1ccc(C2C(C(C)=O)=C(C)N=c3s/c(=C\c4ccc5c(c4)OCO5)c(=O)n32)c(OC)c1 (stereo not drawn)	13	94*	-13	10
COc1cc(/C=c2\sc3nc(-c4ccncc4)nn3c2=O)ccc1OC(C)=O	20	-5	-20	84*[fluorescence artefact?]
O=C(O)/C=C/C(=O)Nc1ccccn1	/	/	/	1
Cc1ncn(-c2ccccc2O)c1C	/	/	/	20
CCOC(=O)c1ccc2[nH]c3c(c2c1)CCCCC3=O	41*	16	-41	-19
Cc1cc(S(=O)(=O)Nc2ccc(F)cc2)c(C)s1	-12	89*	12	0
CC(C)=C[C@H]1[C@H](COC(=O)c2ccccc2Cl)C1(C)C	/	/	/	-3
SMILES	IL1B NFkB pot	IL1B cytotox	IL1B NFkB inh	Smad3 inh
Cc1cccc2cc(C#N)c(N3CCN(C)CC3)nc12	15	-18	-15	13
O=C1CC(C(=O)Nc2ccc(Br)cc2)C2(CCCC2)O1 (stereo not drawn)	-25	82*	25	6
Cc1cccc2cc(C#N)c(SCCN3CCCCC3)nc12	-97	84*	97*	-13
CCOC(=O)c1c2c(n(C)c1C)C(=O)C(=O)c1ccc(Br)cc1-2	14	37	-14	68*[fluorescence artefact?]
O=C(Nc1ccc(Cl)cc1F)c1ccc(COc2c(F)c(F)c(F)c(F)c2F)o1	-8	-4	8	1
Cc1cc(Br)ccc1OCC(=O)N1CCCCCC1	-3	1	4	-7
CCC(=O)N1CCN(c2nc3ccccc3s2)CC1	-37	19	37*	8
Clc1ccc(-c2noc(COc3ccccc3)n2)cc1	/	/	/	8
CC1(C)[C@H]2CC[C@]1(C)[C@H](OC(=O)/C=C/c1ccccc1)C2	/	/	/	-3
CCN1CCN(c2ccc(-n3c(C)nc4c(cnn4-c4ccccc4Cl)c3=O)cc2)CC1	/	/	/	2
CCOC(=O)CCc1c(C)c2ccc(OCc3cc([N+](=O)[O-])ccc3OC)cc2oc1=O	3	-33	-3	/
CCOC(=O)C[n+]1c(C)sc2ccc(OC)cc21	-43	-21	43*	/
CCN(CC)c1ccc2cc(-c3nc4ccccc4[nH]3)c(=O)oc2c1	11	-2	-11	37
c1ccc(/C(=N\Nc2nc3ccccc3s2)c2ccccn2)cc1	/	/	/	20

Screening data: PubChem BioAssay, several laboratories
